Data: article PMC5540273 (PLoS ONE, 2017)

These compounds were tested on CDK4. Settings: concentration: 1 μM, replicates: in singlicate; n = 1.
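Note: KINOMEscan kinase panel screen.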

Structure (SMILES)	%Inh [%]
Cc1ccc(-c2cc(-c3c[nH]nc3-c3ccccn3)ccn2)cc1 [GW684088]	43
Cl.Oc1ccc(-c2nc(-c3ccccc3)[nH]c2-c2ccncc2)cc1 [SB-428218]	0
COc1ccc(C2=C(Nc3cccc(C(=O)O)c3)C(=O)NC2=O)cc1 [SB-390765]	51
COc1ccc2nc(-c3cccc(C)n3)nc(Nc3ccncc3)c2c1 [GSK204919]	0
CC1=C(C(=O)Nc2cc3cn[nH]c3cc2F)C(c2ccc(C(F)(F)F)cc2)CC(=O)N1 (stereo not shown) [GSK429286]	11
Cn1ccc2ncnc(Oc3cccc(C(=O)Nc4ccccc4)c3)c21	0
Cl.NC(=O)c1cccc(Nc2nccc(Nc3ccc(Oc4cccc(Cl)c4)c(Cl)c3)n2)c1 [GW659008]	48
COc1ccc(Nc2nccc(-c3cccc(NC(=O)c4cc5cc(F)ccc5[nH]4)c3)n2)cc1 [GSK1229782]	48
O=C(Nc1n[nH]c2nc(-c3nccs3)c(Br)cc12)C1CCCC1 [SB-742609]	81
CCn1c(-c2ccccn2)nc2cnccc21 [SB-736398]	34
Cn1ccc2ncnc(Oc3ccc(Nc4nc5ccccc5[nH]4)cc3)c21	0
CS(=O)(=O)c1ccc(-c2nc3n(c2-c2ccncc2)CCC3)cc1 [SKF-105942]	9
Nc1nc(-c2nccs2)c(-c2ccnc3ccccc23)s1 [GW693542]	15
COc1cccc(NC(=O)NC2CCN(c3ccnc(Nc4ccc(F)cc4)n3)C2)c1 (stereo not shown) [GSK1379721]	0
Cn1ccc2ncnc(Oc3ccc(NC(=O)Nc4ccccc4)cc3)c21	0
Cc1csc(-c2nc(Nc3ccncc3)c3ccccc3n2)n1 [GW869640]	20
O=c1cc(N2CCOCC2)nc2n(Cc3cccc(Cl)c3Cl)ccn12 [GSK2286295]	0
COc1cc2ncnc(Nc3ccc4nc(-c5ccccc5)[nH]c4c3)c2cc1OC.Cl [GW282450]	20

Structure (SMILES)	%Inh [%]
CCCc1ccc(S(=O)(=O)NC2CCN(c3ccnc(Nc4ccc(F)cc4)n3)C2)cc1 (stereo not shown) [GSK1379715]	0
COc1cc2nccc(Nc3ccc(NC(=O)c4ccc(C)cc4)c(O)c3)c2cc1OC.Cl [GW440132]	35
CCn1c(-c2cccnc2O)nc2cnccc21 [SB-736715]	4
O=C(Nc1n[nH]c2cc(-c3cccc(F)c3F)ccc12)C1CC1 [SB-733894]	0
Cc1c(O)cccc1Nc1ccnc2ccc(C(F)(F)F)cc12.Cl [GW466413]	33
COc1ccccc1-c1ccc2c(NC(=O)C3CC3)n[nH]c2n1 [SB-711239]	33
COC(=O)c1c(-c2ccccc2)c2cc(C(=O)O)ccc2c(=O)n1Cc1ccccc1	0
Cc1ccc(NC(=O)Nc2cc(C(C)(C)C)nn2-c2ccccc2)cc1 [GSK1014915]	0
Cc1cc(NCC(c2ccccc2)c2ccccc2)nc(NCc2ccc(C(F)(F)F)cc2)n1 [GW497681]	0
Cc1cccc(-c2nc(-c3ccc(S(C)(=O)=O)cc3)sc2-c2ccnc(NCCc3ccccc3)c2)c1	0
O=C(Nc1ccccc1)Nc1cccc(Oc2ccc3nccn3n2)c1	0
COc1cccc(-c2cc(-c3c[nH]nc3-c3ccccn3)ccn2)c1 [GW680338]	31
CN(C)CCN(C)C(=O)c1cc(-c2ccncc2)c(-c2ccc(Cl)c(O)c2)o1.Cl.Cl [SB-710397]	0
COc1cc(Nc2nccc(N3CCC(NC(=O)Nc4cc(C)ccc4C)C3)n2)cc(OC)c1OC (stereo not shown) [GSK1379762]	0
Fc1cc(Cl)ccc1Nc1ccnc2cc(-c3ccc(CN4CCCCC4)o3)ccc12 [GW560116]	35
Cc1cccc(-c2nc(Nc3cccc(C(N)=O)c3)c3ccccc3n2)n1 [GW876019]	0
Clc1cc(Cl)cc(Nc2ccnc(Nc3cc(Cl)cc(Cl)c3)n2)c1 [GSK175726]	11

Each compound was assayed on CDK5. Settings: concentration: 1 μM, replicates: in singlicate; n = 1.

Structure (SMILES)	%Inh [%]
Cc1ccc(-c2cc(-c3c[nH]nc3-c3ccccn3)ccn2)cc1 [GW684088]	0
Cl.Oc1ccc(-c2nc(-c3ccccc3)[nH]c2-c2ccncc2)cc1 [SB-428218]	0
COc1ccc(C2=C(Nc3cccc(C(=O)O)c3)C(=O)NC2=O)cc1 [SB-390765]	16
COc1ccc2nc(-c3cccc(C)n3)nc(Nc3ccncc3)c2c1 [GSK204919]	0
CC1=C(C(=O)Nc2cc3cn[nH]c3cc2F)C(c2ccc(C(F)(F)F)cc2)CC(=O)N1 (stereo not shown) [GSK429286]	0
Cn1ccc2ncnc(Oc3cccc(C(=O)Nc4ccccc4)c3)c21	16
Cl.NC(=O)c1cccc(Nc2nccc(Nc3ccc(Oc4cccc(Cl)c4)c(Cl)c3)n2)c1 [GW659008]	0
COc1ccc(Nc2nccc(-c3cccc(NC(=O)c4cc5cc(F)ccc5[nH]4)c3)n2)cc1 [GSK1229782]	1
O=C(Nc1n[nH]c2nc(-c3nccs3)c(Br)cc12)C1CCCC1 [SB-742609]	0
CCn1c(-c2ccccn2)nc2cnccc21 [SB-736398]	0
Cn1ccc2ncnc(Oc3ccc(Nc4nc5ccccc5[nH]4)cc3)c21	0
CS(=O)(=O)c1ccc(-c2nc3n(c2-c2ccncc2)CCC3)cc1 [SKF-105942]	0
Nc1nc(-c2nccs2)c(-c2ccnc3ccccc23)s1 [GW693542]	0
COc1cccc(NC(=O)NC2CCN(c3ccnc(Nc4ccc(F)cc4)n3)C2)c1 (stereo not shown) [GSK1379721]	0
Cn1ccc2ncnc(Oc3ccc(NC(=O)Nc4ccccc4)cc3)c21	0
Cc1csc(-c2nc(Nc3ccncc3)c3ccccc3n2)n1 [GW869640]	13
O=c1cc(N2CCOCC2)nc2n(Cc3cccc(Cl)c3Cl)ccn12 [GSK2286295]	0
COc1cc2ncnc(Nc3ccc4nc(-c5ccccc5)[nH]c4c3)c2cc1OC.Cl [GW282450]	0

Structure (SMILES)	%Inh [%]
CCCc1ccc(S(=O)(=O)NC2CCN(c3ccnc(Nc4ccc(F)cc4)n3)C2)cc1 (stereo not shown) [GSK1379715]	0
COc1cc2nccc(Nc3ccc(NC(=O)c4ccc(C)cc4)c(O)c3)c2cc1OC.Cl [GW440132]	0
CCn1c(-c2cccnc2O)nc2cnccc21 [SB-736715]	0
O=C(Nc1n[nH]c2cc(-c3cccc(F)c3F)ccc12)C1CC1 [SB-733894]	0
Cc1c(O)cccc1Nc1ccnc2ccc(C(F)(F)F)cc12.Cl [GW466413]	0
COc1ccccc1-c1ccc2c(NC(=O)C3CC3)n[nH]c2n1 [SB-711239]	0
COC(=O)c1c(-c2ccccc2)c2cc(C(=O)O)ccc2c(=O)n1Cc1ccccc1	0
Cc1ccc(NC(=O)Nc2cc(C(C)(C)C)nn2-c2ccccc2)cc1 [GSK1014915]	8
Cc1cc(NCC(c2ccccc2)c2ccccc2)nc(NCc2ccc(C(F)(F)F)cc2)n1 [GW497681]	0
Cc1cccc(-c2nc(-c3ccc(S(C)(=O)=O)cc3)sc2-c2ccnc(NCCc3ccccc3)c2)c1	9
O=C(Nc1ccccc1)Nc1cccc(Oc2ccc3nccn3n2)c1	0
COc1cccc(-c2cc(-c3c[nH]nc3-c3ccccn3)ccn2)c1 [GW680338]	0
CN(C)CCN(C)C(=O)c1cc(-c2ccncc2)c(-c2ccc(Cl)c(O)c2)o1.Cl.Cl [SB-710397]	0
COc1cc(Nc2nccc(N3CCC(NC(=O)Nc4cc(C)ccc4C)C3)n2)cc(OC)c1OC (stereo not shown) [GSK1379762]	0
Fc1cc(Cl)ccc1Nc1ccnc2cc(-c3ccc(CN4CCCCC4)o3)ccc12 [GW560116]	0
Cc1cccc(-c2nc(Nc3cccc(C(N)=O)c3)c3ccccc3n2)n1 [GW876019]	0
Clc1cc(Cl)cc(Nc2ccnc(Nc3cc(Cl)cc(Cl)c3)n2)c1 [GSK175726]	0
